Test results reported in paper PMC7819943, “Rice protein-binding microarrays: a tool to detect cis-acting elements near promoter regions in rice”.
Whole data set: some 68,000 sequences, median “fluorescence intensity (a.u.)” near 9,100, cut for the highest 2% near 16,000. This excerpt belongs to a sample that is enriched for the highest values.

The sequences below were run against OsWRKY34 (Oryza sativa, UniProt Q0JBA9 1-250) (assay: protein-binding microarray (RPBM); PBS, 2% BSA, 51.3 ng/ul salmon testes DNA, 50 uM zinc acetate, 200 nM TF, 25 C, 1 h; high values mean tight binding). Conditions: protein: recombinant; tags: N-terminal polyhistidine and DsRed monomer fusion (pET32a); label: CyDye5-dUTP incorporated in the synthesized complementary strand; 3' TTTTT single-stranded linker to array surface; dsDNA, one strand shown.
Sequence of OsWRKY34 (Q0JBA9 entry or part of it): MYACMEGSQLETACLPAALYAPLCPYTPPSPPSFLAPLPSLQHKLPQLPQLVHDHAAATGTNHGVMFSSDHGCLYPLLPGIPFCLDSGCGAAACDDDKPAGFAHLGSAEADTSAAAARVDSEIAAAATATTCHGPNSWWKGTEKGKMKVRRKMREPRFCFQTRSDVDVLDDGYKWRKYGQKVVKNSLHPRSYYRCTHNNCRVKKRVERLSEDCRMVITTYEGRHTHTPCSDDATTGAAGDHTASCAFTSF
Outline: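 Per-feature fluorescence intensity (arbitrary units), read on an Axon 4000B scanner, is the binding signal. Transcription factors carrying an N-terminal polyhistidine tag and DsRed fusion were expressed in E. coli BL21-CodonPlus and purified on Ni–NTA. A custom Agilent array, made double-stranded by primer extension with Cy5-dUTP and blocked with 2% BSA, was incubated with 200 nM protein in PBS, 2% BSA, salmon testes DNA and 50 µM zinc acetate at 25 °C for 1 h and then washed.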

| Sequence | binding signal |
| --- | --- |
| AGCATCCGAATCCGGCCACCTCATCATCTCGCCTCGCTTCCGGAGTCACCTAGTGCAG | 16900 fluorescence intensity (a.u.) |
| CCTGTTACCTGTTTGGCTGACTTGGTCAAACACAACTCACCGGAGTCACCTAGTGCAG | 9460 fluorescence intensity (a.u.) |
| GTGGGATTAGGATTGGAAAATGAATGAAGGGTTAGAATTACGGAGTCACCTAGTGCAG | 8560 fluorescence intensity (a.u.) |
| AATATTTCCCTTTCCAATGTTCAGTCAGCCCATCAGACCGCGGAGTCACCTAGTGCAG | 8110 fluorescence intensity (a.u.) |
| AGTCTGAGCCACCTTTCATTACCCATCCAAGATTCGGTTTCGGAGTCACCTAGTGCAG | 8900 fluorescence intensity (a.u.) |
| TTAATTTTTTTCTCATTTGTGCGTCCTATGGTCAAGCGTCCGGAGTCACCTAGTGCAG | 8490 fluorescence intensity (a.u.) |
| AGGTAATCATATTGTTGTTATTCGTGGATGGGGTGGGCTCCGGAGTCACCTAGTGCAG | 16400 fluorescence intensity (a.u.) |
| TTTTTCTCCCCAGATTGCTGTGCACGGATTTGCCGTAAGACGGAGTCACCTAGTGCAG | 8360 fluorescence intensity (a.u.) |
| TTTTCTTTTTTCCCGCACTTTCTTTTCTTCCCGGAGATGTCGGAGTCACCTAGTGCAG | 8400 fluorescence intensity (a.u.) |
| AATGTTTGACGCCGTTGACTTTTTTAAAAATGTTTGGCCGCGGAGTCACCTAGTGCAG | 29800 fluorescence intensity (a.u.) |
| GCTAGATTGGATAAGGAGGGGAGGAGGGTGGAGGGGAGGGCGGAGTCACCTAGTGCAG | 22700 fluorescence intensity (a.u.) |
| ACGTGTTTGACCATTCGTTTTATTCAAATCATTTAAGTAACGGAGTCACCTAGTGCAG | 9230 fluorescence intensity (a.u.) |
| CCTTTGACTTTTTGATAAACGTTTGACCTTTCGTCTTATTCGGAGTCACCTAGTGCAG | 22800 fluorescence intensity (a.u.) |
| GGGAGGGAGAGGAGGCGGAGGAGGAGGAGGTGGAGGAGTACGGAGTCACCTAGTGCAG | 8610 fluorescence intensity (a.u.) |
| TCGGATACGAGTTTGATTCTCATCCTCCTTCATTTATATTCGGAGTCACCTAGTGCAG | 8320 fluorescence intensity (a.u.) |
| AAATTTGAAGTAGTTTGACTTTGACCAAAGTCAAAACATCCGGAGTCACCTAGTGCAG | 17600 fluorescence intensity (a.u.) |
| TCGATTCCGGCGTGCGAATTCCTCCACCTCGCCGCCGCCGCGGAGTCACCTAGTGCAG | 8810 fluorescence intensity (a.u.) |
| CATAAACGACGCCGCATCAGACAAACTAAACGCGACAATACGGAGTCACCTAGTGCAG | 8100 fluorescence intensity (a.u.) |
| ATCCTCTTGTTTCGTACAGGTCACTTAAATAGTTATAAAACGGAGTCACCTAGTGCAG | 8300 fluorescence intensity (a.u.) |
| AACCCTCGCTTTCTTTGATAATCATTCCTAACTGCCTGGTCGGAGTCACCTAGTGCAG | 8170 fluorescence intensity (a.u.) |
| AATATGTACTACTTCCGTTTCAGGTTATAAGACTTTCTAGCGGAGTCACCTAGTGCAG | 8400 fluorescence intensity (a.u.) |

| Sequence | binding signal |
| --- | --- |
| GTAAGTGTGTGTTCAGTGATGGCTATCGGTGGGTGGGTGGCGGAGTCACCTAGTGCAG | 16600 fluorescence intensity (a.u.) |
| TTTTCAATTTTCTGGTTGAGTAGGGGTTCGGAATTTTCTTCGGAGTCACCTAGTGCAG | 10600 fluorescence intensity (a.u.) |
| GTTGCTTACTACCTGGTATTAGTCATTGTGGGAGTAGTTCCGGAGTCACCTAGTGCAG | 8160 fluorescence intensity (a.u.) |
| ACAGCCGCGTCGCCGCTTGTCCGCCTGCGCTCGTTCTCGCCGGAGTCACCTAGTGCAG | 9640 fluorescence intensity (a.u.) |
| TCTCCTCTTCTTTTTCTTCCTTCCTTTTACTCGCTCGCTCCGGAGTCACCTAGTGCAG | 9930 fluorescence intensity (a.u.) |
| GACCGAGAGCAGGCGACGGGGTGGGTGGAGGTAGTGAGAACGGAGTCACCTAGTGCAG | 9200 fluorescence intensity (a.u.) |
| CCTCTTCGAAGCCGTGAAATCTCAGCCGTCCATCCATGATCGGAGTCACCTAGTGCAG | 9040 fluorescence intensity (a.u.) |
| TTGGTTGGTTGGTTTGGTGGGCGGCGGTGCCGGAGGAAGACGGAGTCACCTAGTGCAG | 21900 fluorescence intensity (a.u.) |
| GTGCAGTTGTCTTCTTCTGTTCTTTGGTCATATAGTAGTTCGGAGTCACCTAGTGCAG | 14900 fluorescence intensity (a.u.) |
| TTGTGAGTGTGTATGTGTTTATGGTGTGTAATTTTTTTTACGGAGTCACCTAGTGCAG | 9320 fluorescence intensity (a.u.) |
| GGTGGTTGGCGCGCGTTTTCTTGTGTGGTTTTTTGTGTCGCGGAGTCACCTAGTGCAG | 14200 fluorescence intensity (a.u.) |
| CTCTACTTCTAATATTCCTTATTTTTTTAATTCCGAATTTCGGAGTCACCTAGTGCAG | 8800 fluorescence intensity (a.u.) |
| CGGCGGAGGAGGAGGAGGAGGGGTGGGGAAGAAGAGGGGACGGAGTCACCTAGTGCAG | 22800 fluorescence intensity (a.u.) |
| AGGGTGGGTTATATTTGAGCTGGTTAGCAAAAACTATAATCGGAGTCACCTAGTGCAG | 17900 fluorescence intensity (a.u.) |
| CACACGCACGCTTCTCACGTACATATCGATCGCAAATATCCGGAGTCACCTAGTGCAG | 8490 fluorescence intensity (a.u.) |
| GTCTAGTATAAATCAACGCCACACCACTTGCCTAGTCATCCGGAGTCACCTAGTGCAG | 8070 fluorescence intensity (a.u.) |
| GGACCACCCTGCCGCGGACATCACCCATCTCGTCATCTCCCGGAGTCACCTAGTGCAG | 9570 fluorescence intensity (a.u.) |
| TGTGTCATCTTGTCTATGGTAGTTCAGCAATCCTCTGCTTCGGAGTCACCTAGTGCAG | 8890 fluorescence intensity (a.u.) |
| AACGGTCAAATATGTGCTAAAAAGTCAACGGTGTCAAATACGGAGTCACCTAGTGCAG | 11300 fluorescence intensity (a.u.) |
| TTCTGTTTGGGTTTTGATTTGTTTCGGTTTGGCTGTTCTTCGGAGTCACCTAGTGCAG | 10600 fluorescence intensity (a.u.) |
| ATGCGGCGGTGGCGGGAGGGAGGGACAGGGTTGGTGAAGTCGGAGTCACCTAGTGCAG | 17400 fluorescence intensity (a.u.) |
